Experimental data taken from PubChem BioAssay (EPA / NIEHS).
Where “and” joins values, the source holds several entries; their conditions need not be identical. Equal entries are not always repeated. Calls of active or inactive are those of the source. The calls were made as follows: active = hit-call score of the fitted dose curve at least 0.9, where 1 is the maximum; inactive = score below 0.9.

read-out: Interleukin-8 (IL8), CXCL8 (gene 3576); assay: BSK_BF4T_IL8: BioMAP Diversity Plus: BF4T Assay for Interleukin-8 (IL8) Biomarker Activity (AID 2284263); conditions: primary human bronchial epithelial cells with fibroblasts
Procedure, shortened: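 Human bronchial epithelial cells with dermal fibroblasts co-culture; IL-8 measured by ELISA 24 hours after dosing, fitted vs DMSO. Cytotoxicity tracked in parallel cultures by SRB total-protein staining.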

Structure (SMILES) | outcome | AC50
FC(F)(F)C(F)(F)C(F)(F)CC1CO1 (centres undefined) | inactive | –
OCC(F)(F)C(F)(F)C(F)(F)C(F)(F)C(F)(F)C(F)(F)C(F)(F)C(F)(F)CO | inactive | –
FC(F)(F)C(F)(F)C(F)(F)C(F)(F)C(F)(F)C(F)(F)C(F)(F)CCI | inactive | –
NC(O)(C(F)(F)F)C(F)(F)F | inactive | –
OCCCCC(F)(F)C(F)(F)C(F)(F)C(F)(F)F | inactive | –
O=C(F)C1(F)C(F)(F)C(F)(F)C(F)(F)C(F)(F)C1(F)F | inactive | –
OC(O)C(F)(F)C(F)(F)F | inactive | –
CN(C(=O)C(F)(F)C(F)(F)C(F)(F)F)[Si](C)(C)C | inactive | –
OCCCC(F)(F)C(F)(F)C(F)(F)C(F)(F)C(F)(F)C(F)(F)C(F)(F)C(F)(F)F | – | 47.9 µM (active) and 24.3 µM (active)
O=C(O)CCC(F)(F)C(F)(F)C(F)(F)F | inactive | –
NC(=O)C(F)(F)C(F)(F)C(F)(F)C(F)(F)C(N)=O | inactive | –
NC(=O)C(F)(F)C(F)(F)C(F)(F)F | inactive | –

read-out: Interleukin-1 alpha (IL1a), IL1A (gene 3552); assay: BSK_BF4T_IL1a: BioMAP Diversity Plus: BF4T Assay for Interleukin-1 alpha (IL1a) Biomarker Activity (AID 2284264); conditions: primary human bronchial epithelial cells with fibroblasts
Procedure, shortened: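 ELISA read-out of IL-1α from bronchial epithelial cell/dermal fibroblast co-cultures 24 h after compound addition. Increases scored against DMSO negative control. Cytotoxicity monitored by sulforhodamine B staining of parallel cultures.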

Structure (SMILES) | outcome | AC50
FC(F)(F)C(F)(F)C(F)(F)CC1CO1 (centres undefined) | inactive | –
OCC(F)(F)C(F)(F)C(F)(F)C(F)(F)C(F)(F)C(F)(F)C(F)(F)C(F)(F)CO | inactive | –
FC(F)(F)C(F)(F)C(F)(F)C(F)(F)C(F)(F)C(F)(F)C(F)(F)CCI | inactive | –
NC(O)(C(F)(F)F)C(F)(F)F | inactive | –
OCCCCC(F)(F)C(F)(F)C(F)(F)C(F)(F)F | inactive | –
O=C(F)C1(F)C(F)(F)C(F)(F)C(F)(F)C(F)(F)C1(F)F | inactive | –
OC(O)C(F)(F)C(F)(F)F | inactive | –
CN(C(=O)C(F)(F)C(F)(F)C(F)(F)F)[Si](C)(C)C | inactive | –
OCCCC(F)(F)C(F)(F)C(F)(F)C(F)(F)C(F)(F)C(F)(F)C(F)(F)C(F)(F)F | – | 46.4 µM (active) and 45.7 µM (active)
O=C(O)CCC(F)(F)C(F)(F)C(F)(F)F | inactive | –
NC(=O)C(F)(F)C(F)(F)C(F)(F)C(F)(F)C(N)=O | inactive | –
NC(=O)C(F)(F)C(F)(F)C(F)(F)F | inactive | –

read-out: Decorin, DCN (gene 1634); assay: BSK_MyoF_Decorin: BioMAP Diversity Plus: MyoF Assay for Decorin Biomarker Activity (AID 2284265); conditions: primary human lung fibroblasts
Procedure, shortened: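 In this multiplexed fibroblast system, secreted or surface decorin is detected by ELISA one day after dosing, with increases scored against the DMSO vehicle.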

Structure (SMILES) | outcome | AC50
FC(F)(F)C(F)(F)C(F)(F)CC1CO1 (centres undefined) | inactive | –
Nc1cc([N+](=O)[O-])cc(Cl)c1O | inactive | –
CCN(CC)c1ccc(N=Nc2ccccc2)cc1 | inactive | –
CC(C)(C)c1cc(CCC(=O)NCCCCCCNC(=O)CCc2cc(C(C)(C)C)c(O)c(C(C)(C)C)c2)cc(C(C)(C)C)c1O | inactive | –
OCC(F)(F)C(F)(F)C(F)(F)C(F)(F)C(F)(F)C(F)(F)C(F)(F)C(F)(F)CO | inactive | –
FC(F)(F)C(F)(F)C(F)(F)C(F)(F)C(F)(F)C(F)(F)C(F)(F)CCI | inactive | –
NC(O)(C(F)(F)F)C(F)(F)F | inactive | –
OCCCCC(F)(F)C(F)(F)C(F)(F)C(F)(F)F | inactive | –
Cc1cc(C)c(O)c(C(C)(C)C)c1 | – | 35.4 µM (active)
O=C=Nc1cccc2c(N=C=O)cccc12 | inactive | –
O=C(F)C1(F)C(F)(F)C(F)(F)C(F)(F)C(F)(F)C1(F)F | inactive | –
OC(O)C(F)(F)C(F)(F)F | inactive | –
CN(C(=O)C(F)(F)C(F)(F)C(F)(F)F)[Si](C)(C)C | inactive | –
CCN(CC)c1ccc2c(c1)Oc1cc(N(CC)CC)ccc1C21OC(=O)c2ccccc21 | inactive | –
Brc1nc2ccccc2s1 | inactive | –
Cc1ccc(O)c(-n2nc3ccccc3n2)c1 | inactive | –
CC(C)CCCC(C)CCO (centres undefined) | inactive | –

Structure (SMILES) | outcome | AC50
CCN(CC)c1ccc(C=O)cc1 | inactive | –
OCCCC(F)(F)C(F)(F)C(F)(F)C(F)(F)C(F)(F)C(F)(F)C(F)(F)C(F)(F)F | – | 16.4 µM (active) and 14.4 µM (active)
CCN(CC)c1ccc(C=O)c(O)c1 | inactive | –
CCOC(C=C(C)CCC=C(C)C)OCC | – | 0.016 µM (active)
C[C@]12CC[C@H]3C(=CCc4cc(O)ccc43)[C@@H]1CCC2=O | inactive | –
O=C(O)CCC(F)(F)C(F)(F)C(F)(F)F | inactive | –
Cc1ccc(S(=O)(=O)C(I)I)cc1 | – | 5.2 µM (active)
NC(=O)C(F)(F)C(F)(F)C(F)(F)C(F)(F)C(N)=O | inactive | –
Cc1cnccn1 | inactive | –
O=C(c1ccccc1)c1ccc(O)cc1O | inactive | –
NC(=O)C(F)(F)C(F)(F)C(F)(F)F | inactive | –
O=C1C=CC(=O)N1c1ccc(Cc2ccc(N3C(=O)C=CC3=O)cc2)cc1 | inactive | –
O=C1c2c(O)ccc(Nc3ccc(CCO)cc3)c2C(=O)c2c([N+](=O)[O-])ccc(O)c21 | – | 9.73 µM (active)
CC1=CC2C3C=CC(C3)C2C1C (centres undefined) | inactive | –
Cc1cc(O)c(C(C)(C)C)cc1C(C)(C)C | – | 5.16 µM (active)
O=C=NCc1cccc(CN=C=O)c1 | inactive | –

read-out: KRT18 (gene 3875); assay: BSK_BF4T_Keratin818: BioMAP Diversity Plus: BF4T Assay for Keratin 818 Biomarker Activity (AID 2284266); conditions: primary human bronchial epithelial cells with fibroblasts
Procedure, shortened: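 Keratin 8/18 levels quantified by ELISA after 24 h chemical treatment of bronchial epithelial cell/dermal fibroblast co-cultures, fitted in positive direction relative to DMSO. Parallel SRB staining tracks overt cytotoxicity.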

Structure (SMILES) | outcome | AC50
FC(F)(F)C(F)(F)C(F)(F)CC1CO1 (centres undefined) | inactive | –
OCC(F)(F)C(F)(F)C(F)(F)C(F)(F)C(F)(F)C(F)(F)C(F)(F)C(F)(F)CO | inactive | –
FC(F)(F)C(F)(F)C(F)(F)C(F)(F)C(F)(F)C(F)(F)C(F)(F)CCI | inactive | –
NC(O)(C(F)(F)F)C(F)(F)F | inactive | –
OCCCCC(F)(F)C(F)(F)C(F)(F)C(F)(F)F | inactive | –
O=C(F)C1(F)C(F)(F)C(F)(F)C(F)(F)C(F)(F)C1(F)F | inactive | –
OC(O)C(F)(F)C(F)(F)F | inactive | –
CN(C(=O)C(F)(F)C(F)(F)C(F)(F)F)[Si](C)(C)C | inactive | –
OCCCC(F)(F)C(F)(F)C(F)(F)C(F)(F)C(F)(F)C(F)(F)C(F)(F)C(F)(F)F | – | 47.1 µM (active) and 33.9 µM (active)
O=C(O)CCC(F)(F)C(F)(F)C(F)(F)F | inactive | –
NC(=O)C(F)(F)C(F)(F)C(F)(F)C(F)(F)C(N)=O | inactive | –
NC(=O)C(F)(F)C(F)(F)C(F)(F)F | inactive | –
